From PubChem
PAFAH1B2 inh: PAFAH1B2 enzyme inhibitors, primary screen, biochemical, fluorescence polarization, human | Platelet-activating factor acetylhydrolase IB subunit alpha2 (Homo sapiens), P68402 | AID 492953, 2010 | actives 1.2% (n = 340,000) | recombinant PAFAH1B2, FP-rhodamine activity probe | inhibition, % at 3.39 µM;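 active = inhibition above the mean of all tested compounds plus 3 SD, cut at about 24% in these data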
Target sequence (P68402 whole entry, looked up): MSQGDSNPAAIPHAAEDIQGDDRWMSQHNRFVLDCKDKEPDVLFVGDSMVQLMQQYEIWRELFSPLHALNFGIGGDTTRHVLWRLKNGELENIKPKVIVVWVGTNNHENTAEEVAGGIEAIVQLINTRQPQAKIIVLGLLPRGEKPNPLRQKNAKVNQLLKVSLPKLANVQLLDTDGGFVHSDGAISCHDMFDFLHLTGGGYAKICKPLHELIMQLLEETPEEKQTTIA
PME-1 inh: PME-1 inhibitors via competitive probe labeling, primary screen, biochemical, fluorescence polarization, FP-Rh probe, HTS; Protein phosphatase methylesterase 1 (Homo sapiens), Q9Y570; recombinant PME-1; inhibition, % at 5.9 µM; actives 0.53% (n = 320,000); AID 2130, 2009;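 active = inhibition above the campaign mean of all compounds plus 3 SD, cut at about 26% in these data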;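 note: competitive labeling of PME-1 active site by serine hydrolase directed probe; inhibitors block probe labeling so polarization falls and inhibition rises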
PAFAH2 inh: PAFAH2 enzyme inhibitors, primary screen, biochemical, fluorescence polarization, human | recombinant PAFAH2, FP-rhodamine activity probe | AID 492956, 2010 | Platelet-activating factor acetylhydrolase 2, cytoplasmic (Homo sapiens), Q99487 | actives 0.99% (n = 340,000) | inhibition, % at 3.39 µM;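 active = inhibition above the mean over all tested compounds plus 3 SD, cut at about 30% in these data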;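 note: inhibitors block probe labeling of enzyme so polarization drops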
PAFAH1B3 FP inh: PAFAH1B3 enzyme inhibitors, primary screen, biochemical, fluorescence polarization, human | recombinant PAFAH1B3, FP-rhodamine probe | inhibition, % at 3.39 µM | actives 0.28% (n = 340,000);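 active = inhibition above the screen-wide average of all tested compounds plus 3 SD, cut at about 25% in these data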
Fam108B counter: mouse Fam108B serine hydrolase inhibitors, primary screen, counter-screen for RBBP9 inhibitor project, biochemical, fluorescence polarization; inhibition, % at 9.51 µM; AID 1947, 2009; actives 0.33% (n = 300,000); recombinant Fam108B, FP-Rh probe fluorescence polarization;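 active = inhibition above the screen mean inhibition plus 3 SD, computed separately per campaign, cut at about 18% in these data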;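 note: inhibitors lower polarization as less probe binds the enzyme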
pPAFAH inh: pPAFAH enzyme inhibitors, primary screen, biochemical, fluorescence polarization, human; actives 1.5% (n = 330,000); Platelet-activating factor acetylhydrolase (Homo sapiens), Q13093; inhibition, % at 3.39 µM; recombinant pPAFAH, FP-rhodamine probe fluorescence polarization;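 active = inhibition above the mean inhibition across the screen plus 3 SD, cut at about 25% in these data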;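 note: inhibitors block binding of the rhodamine activity-based probe so polarization drops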
Target sequence (Q13093 whole entry, looked up): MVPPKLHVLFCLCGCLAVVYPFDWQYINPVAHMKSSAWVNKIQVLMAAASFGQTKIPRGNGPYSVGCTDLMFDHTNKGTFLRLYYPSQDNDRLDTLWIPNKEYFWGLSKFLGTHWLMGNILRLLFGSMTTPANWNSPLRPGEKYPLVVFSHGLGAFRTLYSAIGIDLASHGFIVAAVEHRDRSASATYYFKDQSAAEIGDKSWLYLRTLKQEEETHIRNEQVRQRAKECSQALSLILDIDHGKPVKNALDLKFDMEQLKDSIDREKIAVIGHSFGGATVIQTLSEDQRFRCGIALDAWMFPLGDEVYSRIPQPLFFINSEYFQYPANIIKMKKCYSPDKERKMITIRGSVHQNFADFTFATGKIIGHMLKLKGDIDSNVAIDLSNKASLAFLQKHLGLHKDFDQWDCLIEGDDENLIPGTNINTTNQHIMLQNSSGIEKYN
Hits are given with their value; – = inactive; · = no result shown. Most compounds without a hit are left out; they make up all but 2.8% or so of the library.

SMILES | PAFAH1B2 inh | PME-1 inh | PAFAH2 inh | PAFAH1B3 FP inh | Fam108B counter | pPAFAH inh
COc1ccc2c(c1)OC[C@H]1[C@H]2N2C(=O)CN(Cc3ccccc3)C(=O)[C@@]2(C)[C@H]1c1ccccc1 | – | · | – | – | · | ·
CCCc1cc2c(OC(=O)CC)c(-c3ccc(C(=O)OCC)o3)c(=O)oc2cc1OC | – | – | 67 | 60 | – | –
COc1cc(-c2nc(-c3ccccc3)c(-c3cccs3)[nH]2)cc(OC)c1O | – | – | – | – | – | 32
CN(CCOc1ccccc1)C(=O)C1CCC(=O)N(CCN2CCOCC2)C1 (stereo not drawn) | – | – | – | – | – | –
C/C(=N\OC(=O)c1ccc(F)cc1)c1nccs1 | – | – | 33.0 | – | – | –
CCOc1ccc(Br)cc1S(=O)(=O)NC1=NCCCCC1 | – | · | – | – | · | –
Cc1c(Cl)ccc2c1NC(=O)C21NC(CCC(N)=O)[C@H]2C(=O)N(c3ccc(Cl)cc3)C(=O)[C@H]21 (stereo partly drawn) | – | – | – | – | – | 25
CN(Cc1cnccn1)Cc1nc(Cc2ccccc2Cl)no1 | – | – | – | – | – | –
O=C1Nc2ccc(Br)cc2/C1=N\N=C\C1=C(N2CCOCC2)C(=C/c2ccccc2)/CC1 | – | · | – | – | · | ·
Cc1ccc(N2C(=O)/C(=C\c3ccco3)SC2=S)cc1 | – | – | – | – | – | –
COc1ccc(OC)c(Nc2ccc(Nc3cc(OC)ccc3OC)nn2)c1 | – | – | – | – | – | 30
Cc1ccc(S(=O)(=O)N2CCN(C(=O)c3ccccc3Cc3ccccc3)CC2)c(C)c1 | 27 | – | – | – | – | –
CC(=O)Nc1ccc(NC(=O)CCn2c(=O)oc3ccccc32)cc1 | – | – | – | – | – | 26
CC(C)Cc1csc(NC(=O)c2ccc(Cl)cc2)c1C(=O)O | – | – | 42 | – | – | –
Nc1nc(-c2ccccc2)cs1 | 39 | – | – | – | – | –
COc1ccc(NS(=O)(=O)c2cccc(-c3n[nH]c(=S)n3Cc3ccccc3)c2)cc1 | – | – | – | – | – | 26.7
CC1(OC(=O)C2CCCC2)C(=O)C=C2C=C(C3CC3)OC=C2C1=O (stereo not drawn) | · | – | · | · | – | 26
CCn1cc2nc(SCC(=O)Nc3ccccc3F)n(Cc3ccccc3)c(=O)c2n1 | – | – | – | – | – | –
O=C(N/N=C(\Cc1ncc[nH]1)c1ccccc1)c1cccnc1 | – | – | – | – | – | –
O=C(CCc1ccccc1)NC(c1cccs1)c1cc(Cl)c2cccnc2c1O (stereo not drawn) | – | · | – | – | · | ·
CC(=O)N1CCN(C(=O)c2cc(S(=O)(=O)N(C)Cc3ccccc3)ccc2Cl)CC1 | – | · | – | – | · | ·
Cc1ccc([C@H]2C(C(=O)O)=CC[C@@H](c3cccs3)N2S(=O)(=O)c2ccc(C)cc2)cc1 | 27 | · | – | – | · | –
Cc1nc2c(cc1N)nc(C)n2Cc1ccccc1 | – | – | – | – | – | –
COc1ccc(CNc2oc(COc3ccc(Cl)cc3)nc2C#N)cc1 | 28.0 | – | – | – | – | –
O=C(CN(Cc1ccccc1)S(=O)(=O)c1ccc(F)cc1)NCc1ccccn1 | – | – | – | – | – | –
SMILES | PAFAH1B2 inh | PME-1 inh | PAFAH2 inh | PAFAH1B3 FP inh | Fam108B counter | pPAFAH inh
Cc1ccc(NC(=O)c2cc(=O)c3ccccc3o2)cc1 | – | – | – | – | – | –
COCc1cc(=O)n2[nH]c(-c3ccco3)cc2n1 | – | – | – | – | – | –
COc1ccc(S(=O)(=O)N2CCCC(C(F)(F)F)C2)cc1 (stereo not drawn) | – | – | – | – | – | –
COc1cc(/C=C/C(=O)O)ccc1OS(=O)(=O)c1c(C)c(C)cc(C)c1C | 26 | – | – | – | · | –
Cc1cc(C)c(OCC(=O)OCC(=O)NCC2CCCCC2)c(C)c1 | – | – | – | – | – | 31
Cc1cccc(-c2nc3sc(C)cc3c(=O)o2)c1 | – | – | 73.5 | – | – | 33.1
COc1ccc(NS(=O)(=O)c2ccc(C)c(C(=O)NC3CCN(Cc4ccccc4)CC3)c2)cc1 | – | – | – | – | – | 26.4
Nc1nnc(CC(=O)N/N=C/c2cccc(OCCOc3ccccc3)c2)s1 | – | – | – | – | – | –
CCOc1ccc(N(CC)C(=O)COc2cc(=O)n(C)c3ccccc23)cc1 | – | – | – | – | – | 28
CC(=O)Nc1ccc(C(=O)OCc2ccc(Cl)cc2)cc1 | – | – | 31 | – | – | –
Cc1ccc(S(=O)(=O)NNC(=O)CCCCC(=O)NNS(=O)(=O)c2ccc(C)cc2)cc1 | – | – | – | – | – | –
Cc1ccccc1NS(=O)(=O)c1ccc(OCC(=O)NCc2cccnc2)cc1 | – | – | – | – | – | 33
CC(=O)c1sc(C(C)(C)C)cc1NC(=O)CCC(=O)O | – | – | – | – | – | –
Cc1cccc(C(=O)OCC(=O)NC2CCCCCCC2)c1 | – | – | 91.5 | – | · | 29.4
CCn1c(SCC(=O)Nc2oc(-c3ccccc3)c(-c3ccccc3)c2C#N)nnc1-c1ccco1 | 25.1 | – | – | – | – | –
CN1C(C)(C)CC(=NOC(=O)c2ccccc2)CC1(C)C | – | – | – | – | – | –
C=C1CCC[C@]2(C)C[C@H]3OC(=O)C(CN4CCCCC4CO)[C@H]3CC12 (stereo partly drawn) | 36 | – | 44 | – | – | –
CCOC(=O)c1ccc(N2N=C(C)/C(=C/C=C/c3ccco3)C2=O)cc1 | – | – | – | – | – | –
O=C(COC(=O)Cc1ccccc1[N+](=O)[O-])NCc1ccccc1Cl | – | – | – | – | – | –
COC(=O)c1sc(-c2ccc(C(C)(C)C)cc2)cc1NC(=O)CCC(=O)O | · | – | · | · | – | 26
O=C(NCCO)C1CCN(C(=O)c2ccc(-c3ccccc3)cc2)CC1 | – | – | – | – | – | –
S=C1NCN(Cc2ccco2)CN1 | – | – | – | – | – | –
CCOc1ccc(NC(=O)CN(C)C(=O)CN2C(=O)NC3(CCCC3)C2=O)cc1OCC | – | – | – | – | – | 26
COc1cc(OC)cc(C(=O)NNC(=O)CCNC(=O)c2ccc(Br)cc2)c1 | – | · | – | – | · | –
COc1ccc(O)c(/C=N/NC(=O)c2ccc(CSc3nc(C)cc(C)n3)cc2)c1 | – | – | – | – | – | 27
CCc1ccc(N2CC(C)Cn3c2nc2c3c(=O)[nH]c(=O)n2C)cc1 (stereo not drawn) | – | – | – | – | – | 34.3
